Experimental data taken from PubChem BioAssay AID1159580 (chemical genetic matrix, 2015).
Screen size: about 5,500 compounds; about 2,000 (36%) were called active. Roughly 18% stayed inconclusive and do not appear here. Rule as the data show it: active = normalized growth mostly below about 0.91 (no sharp cut-off); inconclusive = no clear call, values can overlap the other calls; inactive = mostly above about 0.92. This is one part of the list.

Experiment: chemical genetic growth profiling, strain panel (AID 1159580);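 also: tested at 20 µM; growth read once vehicle control cultures reached saturation at 30 °C; 1 = growth at the plate median or of vehicle wells; lower values mean less growth of the strain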
Settings: growth OD
[1] = S. cerevisiae deletion strains, locus YHR030C, strain SLT2, active compounds read low
[2] = S. cerevisiae deletion strains, locus YJL095W, strain BCK1, active compounds read low
[3] = S. cerevisiae deletion strains, locus YAL013W, strain DEP1, active compounds read low
[4] = S. cerevisiae deletion strains, locus YBR229C, strain ROT2, active compounds read low
[5] = S. cerevisiae deletion strains, locus YDL101C, strain DUN1, active compounds read low
[6] = S. cerevisiae deletion strains, locus YDR150W, strain NUM1, active compounds read low
[7] = S. cerevisiae deletion strains, locus YEL061C, strain CIN8, active compounds read low
[8] = S. cerevisiae deletion strains, locus YGR078C, strain PAC10, active compounds read low
[9] = S. cerevisiae deletion strains, locus YJR043C, strain POL32, active compounds read low
[10] = S. cerevisiae deletion strains, locus YJR075W, strain HOC1, active compounds read low
[11] = S. cerevisiae deletion strains, locus YLR039C, strain RIC1, active compounds read low
[12] = S. cerevisiae deletion strains, locus YLR262C, strain YPT6, active compounds read low
[13] = S. cerevisiae deletion strains, locus YMR263W, strain SAP30, active compounds read low
[14] = S. cerevisiae deletion strains, locus YNL322C, strain KRE1, active compounds read low
[15] = S. cerevisiae deletion strains, locus YPL241C, strain CIN2, active compounds read low

Measured: normalized growth

CC[N+](CC)(CC(=O)Nc1c(C)cccc1C)Cc1ccccc1
inactive: [1] 0.962 | S. cerevisiae deletion strains, locus YHR079C, strain IRE1, active compounds read low 0.878 | [2] 0.916 | S. cerevisiae deletion strains, locus YJR066W, strain TOR1, active compounds read low 0.897 | S. cerevisiae deletion strains, locus YNL183C, strain NPR1, active compounds read low 0.851 | S. cerevisiae deletion strains, locus YOR231W, strain MKK1, active compounds read low 0.899 | S. cerevisiae deletion strains, locus YPL256C, strain CLN2, active compounds read low 0.868
active: S. cerevisiae deletion strains, locus YLR113W, strain HOG1, active compounds read low 0.814

CN1C2CCC1CC(=NO)C2
inactive: [3] 0.993 | [4] 0.982 | [5] 1.02 | [6] 0.991 | [7] 0.997 | [8] 1 | [1] 1.07 | S. cerevisiae deletion strains, locus YHR087W, strain rtc3, active compounds read low 0.993 | S. cerevisiae deletion strains, locus YJL187C, strain SWE1, active compounds read low 0.989 | [9] 0.986 | [10] 0.984 | S. cerevisiae deletion strains, locus YKL190W, strain CNB1, active compounds read low 0.994 | [11] 0.998 | S. cerevisiae deletion strains, locus YLR058C, strain SHM2 (second series), active compounds read low 0.983 | S. cerevisiae deletion strains, locus YLR085C, strain ARP6, active compounds read low 1.02 | [12] 0.997 | S. cerevisiae deletion strains, locus YML094W, strain GIM5, active compounds read low 1.01 | S. cerevisiae deletion strains, locus YMR219W, strain ESC1, active compounds read low 1.01 | [13] 0.986 | S. cerevisiae deletion strains, locus YNL153C, strain GIM3, active compounds read low 1.03 | S. cerevisiae deletion strains, locus YNL298W, strain CLA4 (second series), active compounds read low 1.03 | [14] 1 | S. cerevisiae deletion strains, locus YNR030W, strain Alg12, active compounds read low 0.986 | S. cerevisiae deletion strains, locus YPL055C, strain LGE1, active compounds read low 0.984 | [15] 0.975 | S. cerevisiae deletion strains, locus YPR135W, strain CTF4, active compounds read low 1.03

CO[C@@]1(NC(=O)CSCC#N)C(=O)N2C(C(=O)O)=C(CSc3nnnn3C)CS[C@@H]21
inactive: S. cerevisiae deletion strains, locus YAL040C, strain CLN3, active compounds read low 1.01 | S. cerevisiae deletion strains, locus YER002W, strain NOP16, active compounds read low 0.986 | [8] 1 | [10] 1 | S. cerevisiae deletion strains, locus YNL175C, strain NOP13, active compounds read low 0.995 | S. cerevisiae deletion strains, locus YNL197C, strain WHI3, active compounds read low 1 | S. cerevisiae deletion strains, locus YNL224C, strain SQS1, active compounds read low 1 | S. cerevisiae deletion strains, locus YOR083W, strain WHI5 (second series), active compounds read low 1 | [15] 1

CCCc1occc(=O)c1/C=C/O
inactive: [3] 0.98 | S. cerevisiae deletion strains, locus YBR021W, strain FUR4, active compounds read low 0.999 | [4] 0.987 | S. cerevisiae deletion strains, locus YCL029C, strain bik1, active compounds read low 0.97 | S. cerevisiae deletion strains, locus YDL035C, strain GPR1, active compounds read low 0.981 | S. cerevisiae deletion strains, locus YDL074C, strain BRE1, active compounds read low 1.01 | [5] 0.982 | S. cerevisiae deletion strains, locus YDL134C, strain PPH21, active compounds read low 0.939 | S. cerevisiae deletion strains, locus YDL185W, strain tfp1, active compounds read low 0.97 | S. cerevisiae deletion strains, locus YDL192W, strain arf1, active compounds read low 0.923 | S. cerevisiae deletion strains, locus YDR101C, strain arx1, active compounds read low 0.943 | [6] 0.983 | S. cerevisiae deletion strains, locus YDR162C, strain NBP2, active compounds read low 0.927 | S. cerevisiae deletion strains, locus YDR318W, strain mcm21, active compounds read low 0.942 | S. cerevisiae deletion strains, locus YDR388W, active compounds read low 0.964 | [7] 0.98 | S. cerevisiae deletion strains, locus YER110C, active compounds read low 0.963 | S. cerevisiae deletion strains, locus YER155C, strain BEM2, active compounds read low 0.967 | S. cerevisiae deletion strains, locus YER167W, strain BCK2, active compounds read low 0.936 | S. cerevisiae deletion strains, locus YGL078C, strain dbp3, active compounds read low 1 | S. cerevisiae deletion strains, locus YGL086W, strain mad1, active compounds read low 0.979 | S. cerevisiae deletion strains, locus YGL248W, strain PDE1, active compounds read low 0.949 | [8] 0.964 | S. cerevisiae deletion strains, locus YGR135W, strain pre9, active compounds read low 0.948 | S. cerevisiae deletion strains, locus YGR252W, strain gcn5, active compounds read low 0.925 | [1] 0.986 | S. cerevisiae deletion strains, locus YHR079C, strain IRE1 (second series), active compounds read low 0.959 | S. cerevisiae deletion strains, locus YHR094C, strain hxt1, active compounds read low 0.957 | S. cerevisiae deletion strains, locus YHR129C, strain ARP1, active compounds read low 0.974 | S. cerevisiae deletion strains, locus YHR200W, strain rpn10, active compounds read low 0.95 | S. cerevisiae deletion strains, locus YIL066C, strain RNR3, active compounds read low 0.97 | S. cerevisiae deletion strains, locus YIL073C, strain SPO22, active compounds read low 0.992 | S. cerevisiae deletion strains, locus YIL125W, strain kgd1, active compounds read low 0.964 | S. cerevisiae deletion strains, locus YIR030C, strain dcg1, active compounds read low 0.955 | [2] 0.909 | S. cerevisiae deletion strains, locus YJL134W, strain LCB3, active compounds read low 0.984 | S. cerevisiae deletion strains, locus YJL168C, strain set2, active compounds read low 0.987 | S. cerevisiae deletion strains, locus YJL187C, strain SWE1 (second series), active compounds read low 0.963 | [9] 0.943 | [10] 0.945 | S. cerevisiae deletion strains, locus YKL009W, strain mrt4, active compounds read low 1.02 | S. cerevisiae deletion strains, locus YKL068W, active compounds read low 0.972 | S. cerevisiae deletion strains, locus YKL085W, strain MDH1 (second series), active compounds read low 0.96 | S. cerevisiae deletion strains, locus YKL085W, strain MDH1, active compounds read low 0.96 | [11] 0.929 | S. cerevisiae deletion strains, locus YLR058C, strain SHM2, active compounds read low 0.973 | S. cerevisiae deletion strains, locus YLR102C, strain apc9, active compounds read low 0.966 | [12] 0.922 | S. cerevisiae deletion strains, locus YLR268W, strain sec22, active compounds read low 0.98 | S. cerevisiae deletion strains, locus YLR330W, strain CHS5, active compounds read low 0.969 | S. cerevisiae deletion strains, locus YLR342W, strain FKS1 (second series), active compounds read low 0.982 | S. cerevisiae deletion strains, locus YLR371W, strain rom2, active compounds read low 0.964 | S. cerevisiae deletion strains, locus YLR418C, strain cdc73, active compounds read low 0.872 | S. cerevisiae deletion strains, locus YML016C, strain PPZ1, active compounds read low 0.97 | S. cerevisiae deletion strains, locus YML032C, strain rad52, active compounds read low 0.925 | S. cerevisiae deletion strains, locus YML124C, strain tub3, active compounds read low 0.954 | S. cerevisiae deletion strains, locus YMR078C, strain ctf18, active compounds read low 0.931 | S. cerevisiae deletion strains, locus YMR223W, strain ubp8, active compounds read low 0.969 | [13] 0.975 | S. cerevisiae deletion strains, locus YMR307W, strain GAS1, active compounds read low 0.94 | S. cerevisiae deletion strains, locus YNL067W, strain RPL9B, active compounds read low 0.962 | S. cerevisiae deletion strains, locus YNL233W, strain BNI4, active compounds read low 0.962 | S. cerevisiae deletion strains, locus YNL250W, strain rad50, active compounds read low 0.975 | S. cerevisiae deletion strains, locus YNL271C, strain bni1, active compounds read low 0.972 | S. cerevisiae deletion strains, locus YNL298W, strain CLA4, active compounds read low 0.976 | S. cerevisiae deletion strains, locus YNL307C, strain MCK1, active compounds read low 0.956 | [14] 0.986 | S. cerevisiae deletion strains, locus YNR052C, strain pop2, active compounds read low 0.993 | S. cerevisiae deletion strains, locus YOL006C, strain TOP1, active compounds read low 0.854 | S. cerevisiae deletion strains, locus YOL012C, strain htz1 1.14 | S. cerevisiae deletion strains, locus YOL147C, strain pex11, active compounds read low 0.983 | S. cerevisiae deletion strains, locus YOR061W, strain CKA2, active compounds read low 0.998 | S. cerevisiae deletion strains, locus YOR069W, strain VPS5, active compounds read low 0.974 | S. cerevisiae deletion strains, locus YOR136W, strain idh2, active compounds read low 0.985 | S. cerevisiae deletion strains, locus YOR144C, strain elg1, active compounds read low 0.962 | S. cerevisiae deletion strains, locus YOR184W, strain ser1, active compounds read low 0.922 | S. cerevisiae deletion strains, locus YOR316C, strain cot1, active compounds read low 0.964 | [15] 0.979 | S. cerevisiae deletion strains, locus YPR119W, strain clb2, active compounds read low 0.964 | S. cerevisiae deletion strains, locus YPR141C, strain kar3, active compounds read low 0.946 | S. cerevisiae deletion strains, locus YPR163C, strain tif3, active compounds read low 0.986 | S. cerevisiae deletion strains, locus YPR167C, strain met16, active compounds read low 0.958 | S. cerevisiae deletion strains, strain wtn01, active compounds read low 0.995 | S. cerevisiae strains, strain wild type, active compounds read low 0.968
active: S. cerevisiae deletion strains, locus YDR502C, strain sam2, active compounds read low 0.913 | S. cerevisiae deletion strains, locus YKR001C, strain vps1, active compounds read low 0.85
